Test results: PubChem BioAssay AID651847 (Broad Institute, 2012)
Where “and” joins values, the source holds several entries; their conditions need not be identical. Identical values can stand only once. Inconclusive results are not listed. Calls of active or inactive are those of the source. How the calls were made is not given here.

Assay: dose response, V. cholerae BH1651, dry powder (AID 651847)
Settings: V. cholerae BH1651 luxOD47E, luciferase light induction, 6 h; at 80 µM (top of the series) unless noted
For `CCn1nnnc1NCc1ccc(N2CCCC2)cc1`, the activation (light induction) was -12.5% (inactive). With `O=C(Cc1ccc(-c2ccccc2)cc1)NC1CCCC1` the activation (light induction) was 0% (inactive). In the case of `CCn1nnnc1NCc1ccccc1N1CCCC1`, the activation (light induction) is reported as 0% (inactive). In the case of `CCn1nnnc1NCc1ccc(N2CCCCC2)cc1`, the activation (light induction) is reported as 0% [at 28.5 µM] (inactive). In the case of `Cc1ccc(Cn2nnnc2NCc2ccc(N3CCCC3)cc2)cc1`, the activation (light induction) is reported as -12.5% (inactive). With `CC(C)c1ccc(CNc2nnnn2C)cc1` the activation (light induction) was 37.5% (inactive). With `CCn1nnnc1NCc1cccc(N2CCCC2)c1` the activation (light induction) was -33.3% (inactive). In the case of `O=C(NCc1ccc(-c2ccccc2)cc1)C1CCCC1`, the activation (light induction) is reported as 12.5% (inactive). For `CCn1nnnc1NCc1ccc(C(C)C)cc1`, the activation (light induction) was -4.17% (inactive) and 0% (inactive). In the case of `CC(C)NC(=O)Cc1ccc(-c2ccccc2)cc1`, the activation (light induction) is reported as 25% (inactive). With `CC1(NC(=O)Cc2ccc(-c3ccccc3)cc2)COC1` the activation (light induction) was 0% (inactive). With `O=C(Cc1ccccc1C(F)(F)F)NC1CCCC1` the activation (light induction) was 0% (inactive). With `O=C(Cc1ccc(-c2ccccc2)cc1)NC1CCCCC1` the activation (light induction) was -12.5% (inactive). In the case of `Cc1ccccc1CC(=O)NC1CCCC1`, the activation (light induction) is reported as 12.5% (inactive). For `CCC(CC)NC(=O)Cc1ccc(-c2ccccc2)cc1`, the activation (light induction) was -16.7% (inactive). With `c1ccc(Cn2nnnc2NCc2ccc(N3CCCC3)cc2)cc1` the activation (light induction) was 0% (inactive). With `CCn1nnc(NCc2ccc(C)cc2)n1` the activation (light induction) was 16.7% (inactive). In the case of `O=C(Cc1ccc(-c2ccccc2)cc1)NC1CCC1`, the activation (light induction) is reported as 0% (inactive). In the case of `O=C(Cc1cccc(OC(F)(F)F)c1)NC1CCCC1`, the activation (light induction) is reported as 0% (inactive). For `O=C(Cc1ccccc1F)NC1CCCC1`, the activation (light induction) was -12.5% (inactive). With `CCCn1nnnc1NCc1ccc(N2CCCC2)cc1` the activation (light induction) was -25% (inactive). For `O=C(Cc1ccc(-c2ccccc2)cc1)NC1CC1`, the activation (light induction) was 25% (active). In the case of `CCc1ccccc1NCc1ccc(N2CCCC2)cc1`, the activation (light induction) is reported as -16.7% (inactive). In the case of `Cn1nnnc1NCc1ccc(N2CCCC2)cc1`, the activation (light induction) is reported as -25% (inactive). For `c1ccc(Cn2nnc(NCc3ccc(N4CCCC4)cc3)n2)cc1`, the activation (light induction) was -50% (inactive). With `CCC(C)NC(=O)Cc1ccc(-c2ccccc2)cc1` (stereo not given) the activation (light induction) was 0% (inactive). In the case of `CCn1nccc1NCc1ccc(N2CCCC2)cc1`, the activation (light induction) is reported as 12.5% (inactive). In the case of `CC(C)(C)OC(=O)N1CC(NC(=O)Cc2ccc(-c3ccccc3)cc2)C1`, the activation (light induction) is reported as 0% (inactive). For `O=C(Cc1cccc(F)c1)NC1CCCC1`, the activation (light induction) was 0% (inactive). For `CCn1nnnc1CCc1ccc(N2CCCC2)cc1`, the activation (light induction) was -12.5% (inactive). In the case of `CCn1nnc(CCc2ccc(N3CCCC3)cc2)n1`, the activation (light induction) is reported as -25% (inactive). For `COc1ccc(CC(=O)NC2CCCC2)cc1`, the activation (light induction) was 12.5% (inactive). For `CCCCn1nnnc1NCc1ccc(N2CCCC2)cc1`, the activation (light induction) was -25% (inactive). In the case of `CS(=O)(=O)c1ccc(CC(=O)NC2CCCC2)cc1`, the activation (light induction) is reported as -25% (inactive). For `CCn1nccc1/N=C/c1ccc(N2CCCC2)cc1`, the activation (light induction) was 0% (inactive). In the case of `O=C(Cc1ccc(-c2ccccc2)cc1)NC1CCOCC1`, the activation (light induction) is reported as -12.5% (inactive). For `CCn1nnnc1NCc1cccc(OC)c1`, the activation (light induction) was -25% (inactive). For `c1ccc(-n2nnnc2NCc2ccc(N3CCCC3)cc2)cc1`, the activation (light induction) was 37.5% (inactive). In the case of `CCCn1nnnc1NCc1ccccc1Cl`, the activation (light induction) is reported as 25% (inactive). In the case of `CCCn1nnnc1NCc1ccc(C(C)C)cc1`, the activation (light induction) is reported as 50% (inactive).
